# Measurements published in the supplement of paper PMC12282887.
# ± gives the standard deviation of the averaged measurements.
# Assays:
# Assay in all cases: promoter activity interaction Z-score (Lux/OD deviation from empty-vector control); higher = stronger promoter induction by the compound
# [1] = test system: E. coli BW25113 acrABp lux reporter
# How it was run: (§1)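 E. coli BW25113 (wild type or marA, soxS or rob deletion) carrying low-copy luxCDABE promoter reporters grew in 40 µl LB Lennox in 384-well plates at 37°C. Each compound was tested at four 1:2 dilutions in biological duplicates. OD600 and luminescence were read every 30 min for 12 h. Areas were taken over 0–8 h (wild type) or 1–9 h (mutants), and wells below 10% of median growth area were removed. The score is the Z-transformed residual of growth-normalised luminescence fitted against the empty-vector control.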
# [2] = test system: E. coli BW25113 marRABp lux reporter
# How it was run: as §1
# [3] = test system: E. coli BW25113 micFp lux reporter
# How it was run: as §1
# [4] = test system: E. coli BW25113 ompFp lux reporter
# How it was run: as §1
# [5] = test system: E. coli BW25113 robp lux reporter
# How it was run: as §1
# [6] = test system: E. coli BW25113 soxSp lux reporter
# How it was run: as §1
# [7] = test system: E. coli BW25113 tolCp lux reporter
# How it was run: as §1
# [8] = 18.9 µg/ml, genetic background: wild type
# [9] = 18.9 µg/ml, genetic background: ΔmarA
# [10] = 18.9 µg/ml, genetic background: Δrob
# [11] = 18.9 µg/ml, genetic background: ΔsoxS
# [12] = 37.8 µg/ml, genetic background: wild type
# [13] = 37.8 µg/ml, genetic background: ΔmarA
# [14] = 37.8 µg/ml, genetic background: Δrob
# [15] = 37.8 µg/ml, genetic background: ΔsoxS
# [16] = 75.6 µg/ml, genetic background: wild type
# [17] = 75.6 µg/ml, genetic background: ΔmarA
# [18] = 75.6 µg/ml, genetic background: Δrob
# [19] = 75.6 µg/ml, genetic background: ΔsoxS
# [20] = 151.1 µg/ml, genetic background: wild type
# [21] = 151.1 µg/ml, genetic background: ΔmarA
# [22] = 151.1 µg/ml, genetic background: Δrob
# [23] = 151.1 µg/ml, genetic background: ΔsoxS
compound,measurement,setting,value
O=c1c(O)c(-c2ccc(O)c(O)c2)oc2cc(O)cc(O)c12 [Quercetin],promoter activity interaction Z-score,[1]; [8],0.0407 ± 0.033
same,promoter activity interaction Z-score,[1]; [9],0.285 ± 0.58
same,promoter activity interaction Z-score,[1]; [10],0.143 ± 0.3
same,promoter activity interaction Z-score,[1]; [11],-0.34 ± 0.38
same,promoter activity interaction Z-score,[1]; [12],-0.233 ± 0.072
same,promoter activity interaction Z-score,[1]; [13],-0.0432 ± 0.69
same,promoter activity interaction Z-score,[1]; [14],0.164 ± 0.29
same,promoter activity interaction Z-score,[1]; [15],-0.184 ± 0.31
same,promoter activity interaction Z-score,[1]; [16],0.12 ± 0.43
same,promoter activity interaction Z-score,[1]; [17],-0.0185 ± 1.1
same,promoter activity interaction Z-score,[1]; [18],0.926 ± 1.1
same,promoter activity interaction Z-score,[1]; [19],-0.604 ± 0.62
same,promoter activity interaction Z-score,[1]; [20],-0.353 ± 0.089
same,promoter activity interaction Z-score,[1]; [21],0.59 ± 0.8
same,promoter activity interaction Z-score,[1]; [22],-0.142 ± 0.23
same,promoter activity interaction Z-score,[1]; [23],-0.9 ± 0.8
same,promoter activity interaction Z-score,[2]; [8],0.0379 ± 0.17
same,promoter activity interaction Z-score,[2]; [9],-0.192 ± 0.25
same,promoter activity interaction Z-score,[2]; [10],-0.164 ± 0.21
same,promoter activity interaction Z-score,[2]; [11],0.203 ± 0.51
same,promoter activity interaction Z-score,[2]; [12],0.341 ± 0.79
same,promoter activity interaction Z-score,[2]; [13],0.116 ± 0.59
same,promoter activity interaction Z-score,[2]; [14],0.248 ± 0.078
same,promoter activity interaction Z-score,[2]; [15],0.179 ± 0.43
same,promoter activity interaction Z-score,[2]; [16],0.82 ± 0.64
same,promoter activity interaction Z-score,[2]; [17],0.9 ± 0.12
same,promoter activity interaction Z-score,[2]; [18],-0.0348 ± 0.087
same,promoter activity interaction Z-score,[2]; [19],0.129 ± 0.45
same,promoter activity interaction Z-score,[2]; [20],1.13 ± 0.91
same,promoter activity interaction Z-score,[2]; [21],0.91 ± 0.61
same,promoter activity interaction Z-score,[2]; [22],0.867 ± 0.51
same,promoter activity interaction Z-score,[2]; [23],0.0221 ± 0.045
same,promoter activity interaction Z-score,[3]; [8],-0.288 ± 0.045
same,promoter activity interaction Z-score,[3]; [9],-0.0462 ± 0.033
same,promoter activity interaction Z-score,[3]; [10],-0.011 ± 0.074
same,promoter activity interaction Z-score,[3]; [11],-0.324 ± 0.11
same,promoter activity interaction Z-score,[3]; [12],-0.188 ± 0.12
same,promoter activity interaction Z-score,[3]; [13],0.0255 ± 0.15
same,promoter activity interaction Z-score,[3]; [14],-0.0437 ± 0.18
same,promoter activity interaction Z-score,[3]; [15],0.101 ± 0.056
same,promoter activity interaction Z-score,[3]; [16],-0.0961 ± 0.062
same,promoter activity interaction Z-score,[3]; [17],0.0844 ± 0.079
same,promoter activity interaction Z-score,[3]; [18],-0.0403 ± 0.11
same,promoter activity interaction Z-score,[3]; [19],-0.101 ± 0.085
same,promoter activity interaction Z-score,[3]; [20],0.0699 ± 0.42
same,promoter activity interaction Z-score,[3]; [21],0.224 ± 0.17
same,promoter activity interaction Z-score,[3]; [22],0.00151 ± 0.41
same,promoter activity interaction Z-score,[3]; [23],-0.0142 ± 0.042
same,promoter activity interaction Z-score,[4]; [8],0.228 ± 0.3
same,promoter activity interaction Z-score,[4]; [9],-0.0494 ± 0.2
same,promoter activity interaction Z-score,[4]; [10],-0.0408 ± 0.12
same,promoter activity interaction Z-score,[4]; [11],-0.358 ± 0.37
same,promoter activity interaction Z-score,[4]; [12],5.13 ± 7
same,promoter activity interaction Z-score,[4]; [13],0.88 ± 1.6
same,promoter activity interaction Z-score,[4]; [14],1.304 ± 0.013
same,promoter activity interaction Z-score,[4]; [15],0.531 ± 0.91
same,promoter activity interaction Z-score,[4]; [16],0.467 ± 1.2
same,promoter activity interaction Z-score,[4]; [17],0.186 ± 0.5
same,promoter activity interaction Z-score,[4]; [18],0.616 ± 1.3
same,promoter activity interaction Z-score,[4]; [19],-0.383 ± 0.54
same,promoter activity interaction Z-score,[4]; [20],0.00251 ± 0.91
same,promoter activity interaction Z-score,[4]; [21],0.373 ± 2.1
same,promoter activity interaction Z-score,[4]; [22],1.79 ± 0.024
same,promoter activity interaction Z-score,[4]; [23],-0.395 ± 0.84
same,promoter activity interaction Z-score,[5]; [8],0.802 ± 0.18
same,promoter activity interaction Z-score,[5]; [9],0.257 ± 0.52
same,promoter activity interaction Z-score,[5]; [10],0.102 ± 0.22
same,promoter activity interaction Z-score,[5]; [11],0.13 ± 0.66
same,promoter activity interaction Z-score,[5]; [12],0.9459 ± 0.004
same,promoter activity interaction Z-score,[5]; [13],0.813 ± 0.4
same,promoter activity interaction Z-score,[5]; [14],0.818 ± 0.073
same,promoter activity interaction Z-score,[5]; [15],1.68 ± 0.85
same,promoter activity interaction Z-score,[5]; [16],0.907 ± 0.8
same,promoter activity interaction Z-score,[5]; [17],0.794 ± 0.53
same,promoter activity interaction Z-score,[5]; [18],0.226 ± 0.59
same,promoter activity interaction Z-score,[5]; [19],-0.114 ± 0.062
same,promoter activity interaction Z-score,[5]; [20],0.549 ± 0.61
same,promoter activity interaction Z-score,[5]; [21],0.417 ± 0.21
same,promoter activity interaction Z-score,[5]; [22],0.359 ± 0.075
same,promoter activity interaction Z-score,[5]; [23],0.712 ± 1.1
same,promoter activity interaction Z-score,[6]; [8],-0.413 ± 0.13
same,promoter activity interaction Z-score,[6]; [9],-0.385 ± 0.18
same,promoter activity interaction Z-score,[6]; [10],-0.267 ± 0.1
same,promoter activity interaction Z-score,[6]; [11],-0.281 ± 0.57
same,promoter activity interaction Z-score,[6]; [12],-0.368 ± 0.13
same,promoter activity interaction Z-score,[6]; [13],-0.526 ± 0.069
same,promoter activity interaction Z-score,[6]; [14],-0.179 ± 0.028
same,promoter activity interaction Z-score,[6]; [15],-0.0207 ± 0.51
same,promoter activity interaction Z-score,[6]; [16],-0.595 ± 0.016
same,promoter activity interaction Z-score,[6]; [17],-0.528 ± 0.057
same,promoter activity interaction Z-score,[6]; [18],-0.375 ± 0.034
same,promoter activity interaction Z-score,[6]; [19],-0.161 ± 0.89
same,promoter activity interaction Z-score,[6]; [20],-0.715 ± 0.13
same,promoter activity interaction Z-score,[6]; [21],-0.513 ± 0.048
same,promoter activity interaction Z-score,[6]; [22],-0.414 ± 0.054
same,promoter activity interaction Z-score,[6]; [23],-0.567 ± 1
same,promoter activity interaction Z-score,[7]; [8],-0.038 ± 0.65
same,promoter activity interaction Z-score,[7]; [9],-0.0776 ± 0.32
same,promoter activity interaction Z-score,[7]; [10],-0.506 ± 0.62
same,promoter activity interaction Z-score,[7]; [11],-0.651 ± 0.26
same,promoter activity interaction Z-score,[7]; [12],0.105 ± 0.049
same,promoter activity interaction Z-score,[7]; [13],0.271 ± 0.14
same,promoter activity interaction Z-score,[7]; [14],0.0838 ± 0.44
same,promoter activity interaction Z-score,[7]; [15],0.0451 ± 1.2
same,promoter activity interaction Z-score,[7]; [16],0.492 ± 0.9
same,promoter activity interaction Z-score,[7]; [17],0.253 ± 0.53
same,promoter activity interaction Z-score,[7]; [18],0.773 ± 0.82
same,promoter activity interaction Z-score,[7]; [19],-0.519 ± 0.18
same,promoter activity interaction Z-score,[7]; [20],0.00965 ± 1
same,promoter activity interaction Z-score,[7]; [21],0.125 ± 0.38
same,promoter activity interaction Z-score,[7]; [22],0.962 ± 1.8
same,promoter activity interaction Z-score,[7]; [23],-0.462 ± 0.4
